Screens (PubChem BioAssay)
NLRP3 yeast inh: NALP3 inflammasome inhibitors in reconstituted yeast, primary screen, luminescence, uHTS; Yeast reconstituted NLRP3/ASC/caspase-1, beta-gal luminescence, 24 h; inhibition, % at 10 µM; 330,000 tested, 0.39% active; AID 2825, 2010;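 active = inhibition of 50% or more; inactive = inhibition below 50%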
NALP1 yeast inh: NALP1 inflammasome inhibitors in reconstituted yeast, colorimetric, S. cerevisiae, triplicate retest. 280,000 tested, 0.61% active. S. cerevisiae NALP1/ASC/caspase-1 growth, X-gal OD620, 72 h. inhibition, % at 10 µM. AID 2071, 2009; in the data active = inhibition mostly above about 24%, no sharp cut-off; inactive = mostly below about 32%
tim10-1 inh: growth inhibitors of tim10-1 mutant yeast, primary screen, luminescence, uHTS. S. cerevisiae tim10-1 ts strain growth, BacTiter-Glo, 24 h. inhibition, % at 20 µM. 330,000 tested, 2.2% active. AID 463190, 2010;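 active = inhibition of at least 40%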;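 also: mutant grown at 25 °C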
tim23-1 inh: growth inhibitors of tim23-1 mutant yeast, primary screen, luminescence, uHTS | S. cerevisiae tim23-1 growth, BacTiter-Glo luminescence, 24 h | inhibition, % at 20 µM | 330,000 tested, 1.3% active | AID 463212, 2010;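 active = growth inhibition of the mutant yeast at or above 50%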;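 also: temperature-sensitive mutant grown at 25 °C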
TIM10 inh: growth inhibitors of isogenic TIM10 control yeast, primary screen, counter-screen for tim10-1 yeast inhibitor project, luminescence, uHTS | 330,000 tested, 1.4% active | S. cerevisiae TIM10 strain growth, BacTiter-Glo luminescence, 24 h | inhibition, % at 10 µM;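 active = inhibition of 40% or more at the single tested concentration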;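 also: wild-type TIM10 isogenic control strain grown at permissive 25 °C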
TIM10 conf: growth inhibitors of wild-type TIM10 yeast, confirmation, counter-screen for tim10-1 synthetic lethality project, single concentration, luminescence, S. cerevisiae | AID 463215, 2010 | S. cerevisiae tim10 strain growth, BacTiter-Glo luminescence, 24 h | 4,600 tested, 63% active | shares compounds with TIM10 inh | inhibition, % at 10 µM;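 active = inhibition of yeast growth at or above a set limit in either of two replicates at 10 µM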; also: this counterscreen used the strain with wild-type TIM10
Large screens that a line does not name were inactive (follow-up assays come after a bar, where shown). Most compounds without a hit are left out; they make up all but 4% or so of the library.

CCN1C(=O)N/C(=C/c2cc(C)n(Cc3ccccc3)c2C)C1=O	TIM10 inh 95 | TIM10 conf inactive
O=C(N/N=C/c1sc2ccccc2c1O)c1ccccc1	TIM10 inh 40 | TIM10 conf inactive
Cc1cc(/C=C2\SC(=S)N(C)C2=O)c(C)n1-c1ccc(O)cc1	TIM10 inh 74 | TIM10 conf 91
COc1cc2c(cc1NC(=O)CN(C)Cc1nc3ccccc3c(=O)[nH]1)oc1ccccc12	TIM10 inh 42 | TIM10 conf inactive
COc1ccc(N2C(=O)CC(N3CCN(S(=O)(=O)c4c(C)cc(C)cc4C)CC3)C2=O)cc1 (stereo not drawn)	none (no result: NALP1 yeast inh)
CC1(C)Cc2ccccc2C(c2cc3ccccc3oc2=O)=N1	none
O=C(O)c1ccc(NC(=O)C2(c3ccccc3)CCCC2)cc1	none
C/C(Cl)=C\Cn1c(O)c(N=NC(N)=S)c2cc(Br)ccc21	TIM10 inh 42 | TIM10 conf 48
Cn1c(=O)c(=O)n(C)c2cc(S(=O)(=O)NCCOc3ccccc3)ccc21	none
CCOc1ccc(C(=O)NCC(=O)OCc2nnc(-c3ccccc3)o2)cc1OCC	TIM10 inh 50 (no result: NALP1 yeast inh) | TIM10 conf inactive
CN1CCN(c2nc(-c3ccc(Cl)cc3)nc3ccccc23)CC1	TIM10 inh 41.0 | TIM10 conf inactive
COc1ccccc1N=Nc1nc(-c2ccccc2)c(-c2ccccc2)[nH]1	none (no result: NLRP3 yeast inh, tim10-1 inh, tim23-1 inh, TIM10 inh)
CN(C)S(=O)(=O)Oc1ccc(C(=O)Nc2cccc(Cl)c2)cc1	TIM10 inh 47 | TIM10 conf 45
Cc1nc(C)c(C(=O)N2CCCC(C(=O)c3cc(F)ccc3F)C2)s1 (stereo not drawn)	none
C/C(=N\NC(=O)c1cc2c(s1)CCC(C)C2)c1ccc[nH]1 (stereo not drawn)	none (no result: NALP1 yeast inh)
CC1(C)CC(=O)C=C(NC2CCCC(O)C2)C1 (stereo not drawn)	none (no result: NALP1 yeast inh)
CC1=NN(c2nc(-c3ccc(F)cc3)cs2)C(=O)C1	none
CCN(CC)CCN(C(=O)/C=C/c1cccs1)c1nc2ccc(Cl)cc2s1	none
COc1ccc(N(C)C(=O)c2onc3c2CCCC3)cc1	none
CC(=O)NN1C(=O)/C(=C2/Sc3ccc(Cl)cc3N2C)SC1=S	none
COc1cccc2sc(N3CCN(C(=O)c4ccco4)CC3)nc12	none (no result: NALP1 yeast inh)
Cc1cc(C)nc(SCc2cc(=O)c(OC(=O)c3ccco3)co2)n1	TIM10 inh 42.0 | TIM10 conf 37.0
CC(=O)Nc1ccc(C(=O)NCC(=O)OCc2c(F)cccc2Cl)cc1	none
COc1cccc(/C=N/NC(=O)c2cnccn2)c1O	TIM10 inh 95 | TIM10 conf inactive
O=C(N/N=C/C1C(c2ccccc2)C1(Cl)Cl)c1cccc(Cl)c1 (stereo not drawn)	TIM10 inh 40 | TIM10 conf inactive
CCCCOc1c(Br)cc(/C=C2\N=C(C)OC2=O)cc1OCC	TIM10 inh 49.2 | TIM10 conf inactive
Cc1cccc(-c2nc(=S)c3c(o2)CCCC3)c1	TIM10 inh 43.6 | TIM10 conf 33.0
O=C1OC(c2ccccc2)=C/C1=C/c1cccs1	TIM10 inh 46 | TIM10 conf inactive
C=CCn1c(N/N=C/c2ccc(O)cc2)nc2ccccc2c1=O	TIM10 inh 45 | TIM10 conf 32
COc1ccc(CCC(=O)Nc2ncc(C)s2)cc1	none
Oc1ccc(-c2nc3ccc4ccccc4c3c3c2CCC3)cc1O	TIM10 inh 41 | TIM10 conf 36
O=C(COC(=O)c1ccc([N+](=O)[O-])s1)Nc1ccc(Cl)cn1	none
O=C(CSc1ccc(Cl)cc1)NCc1ccncc1	none
Cc1cc(NC(=S)NC(=O)C2CC2)ccc1Br	TIM10 inh 41 | TIM10 conf 42
CNc1cc(C)nc(-n2nc(C)cc2C)n1	none
Cc1ccc(C(=O)Nc2scc(-c3ccccc3)c2C(=O)O)o1	none
O=C(Nc1ccc(S(=O)(=O)N2CCCCC2)cc1)c1ccccc1Cl	TIM10 inh 45 | TIM10 conf 39
CC1(C)Oc2ccc3ccc(=O)oc3c2/C(=C/NC2CCCCC2)C1=O	TIM10 inh 54 | TIM10 conf 42
CCOC(=O)C1=C(N)Oc2cc(O)ccc2C1c1ccccc1 (stereo not drawn)	none
N#Cc1cc(N)ccc1Sc1ccccc1	none
CCc1nnc(NC(=O)CN2C(=O)c3ccccc3C2=O)s1	none
COc1ccccc1NC(=O)C(=O)c1cn(CC(=O)N2CCOCC2)c2ccccc12	none
CC(C)[C@H](NC(=O)C1CC(=O)N(c2ccc(F)cc2)C1)C(=O)N1CCCCC1 (stereo partly drawn)	none
CCOCCCNC(=O)Cn1cnc2c(cnn2-c2ccc(OC)cc2)c1=O	TIM10 inh 50 | TIM10 conf inactive
Cn1cc(Br)c(NC(=O)/C=C/C(=O)O)n1	TIM10 inh 65.9 | TIM10 conf inactive
COC(=O)c1cccc(NC(=O)NC23CC4CC(CC(C4)C2)C3)c1	TIM10 inh 48.3 | TIM10 conf 38.4
O=S(=O)(c1cccc(-c2csc(-c3cccnc3)n2)c1)N1CCOCC1	none (no result: NALP1 yeast inh)
O=C(O)c1ccccc1-c1cc2ccccc2[nH]1	none (no result: NALP1 yeast inh)
CC(c1ccccc1)n1cc(C(=O)NCc2cccnc2)nn1 (stereo not drawn)	TIM10 inh 51 | TIM10 conf inactive
CCC(C)N=C1Sc2nc3ccc(C)cc3cc2CN1CCOC (stereo not drawn)	none
Cc1ccc(S(=O)(=O)N2CC3(C)CN(S(=O)(=O)c4ccc(C)cc4)CC(C)(C2)C3)cc1	none
CC1(C)c2[nH]c3ccccc3c2C[C@@H]2C(=O)N(Cc3ccccc3F)C(=O)N21	TIM10 inh 41 (no result: NALP1 yeast inh) | TIM10 conf inactive
CSc1nc(-c2ccccc2)nn1C(=O)c1ccc(Cl)cc1	TIM10 inh 49 | TIM10 conf inactive
O=C1C2ON(c3ccccc3)C(c3ccccc3F)C2C(=O)N1c1ccccc1 (stereo not drawn)	none
COc1ccc(C2C3=C(N=C4SCC(=O)N42)c2ccccc2CC3)cc1OC (stereo not drawn)	none
COc1ccc(Nc2nccc(N(C)C)c2C#N)cc1	TIM10 inh 55 | TIM10 conf inactive
Cn1c(SCC(=O)N(Cc2ccccc2)C(C)(C)C)nc2ccccc21	TIM10 inh 40 | TIM10 conf inactive
Nc1nnc(SCCCC(=O)c2ccc(Br)cc2)s1	TIM10 inh 40.1 | TIM10 conf inactive
CCN(CC)CCCNC1=C(Cl)C(=O)c2ccccc2C1=O	none
CNC(=S)NCc1ccc2[nH]c(C)cc2c1	none
CSc1ccccc1NC(=S)Nc1cccc(C(F)(F)F)c1	none
